Source: PubChem (several laboratories)
AHR act: AHR activators, primary screen, cell-based, luminescence, luciferase reporter, human; hit rate 2.5% among 320,000; activation, % at 5 µM; AHR-responsive luciferase reporter cells; AID 2796, 2010; in the data active = activation above about 47%
NTR1 ag: agonists of human NTR1, primary screen, imaging, U2OS cells, beta-arrestin-GFP, high content. activation, % at 20 µM. NTR1-U2OS beta-arrestin-GFP spot imaging, agonist mode. Neurotensin receptor type 1 (Homo sapiens), P30989. hit rate 0.17% among 330,000. AID 493036, 2011;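 active = activation at or above 40% of the spot to cytoplasm intensity ratio, with at least 20 cells analyzed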
Target sequence (P30989 whole entry, looked up): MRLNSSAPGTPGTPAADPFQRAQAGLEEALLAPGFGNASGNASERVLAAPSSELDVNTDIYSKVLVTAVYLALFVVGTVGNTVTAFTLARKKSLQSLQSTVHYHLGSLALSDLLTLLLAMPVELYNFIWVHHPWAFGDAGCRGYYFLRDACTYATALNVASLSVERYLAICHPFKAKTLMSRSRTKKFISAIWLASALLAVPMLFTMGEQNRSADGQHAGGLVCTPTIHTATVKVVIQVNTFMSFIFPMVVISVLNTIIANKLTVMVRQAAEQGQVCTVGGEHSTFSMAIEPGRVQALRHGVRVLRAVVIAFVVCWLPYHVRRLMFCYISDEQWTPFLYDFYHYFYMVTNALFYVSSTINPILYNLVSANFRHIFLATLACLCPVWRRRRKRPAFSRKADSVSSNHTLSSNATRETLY
A3G deaminase: APOBEC3G DNA deaminase inhibitors, primary screen, biochemical, fluorescence, single-stranded DNA substrate, uHTS; inhibition, % at 20 µM; hit rate 0.28% among 330,000; DNA dC->dU-editing enzyme APOBEC-3G (Homo sapiens), Q9HC16; recombinant A3G, ssDNA deamination FAM/TAMRA fluorescence;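 active = inhibition of at least 40% at 20 µM, with no more than 30% in the related APOBEC3A deaminase screen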
A3A deaminase: APOBEC3A ssDNA deaminase inhibitors, primary screen, selectivity assay for APOBEC3G inhibitor project, biochemical, FAM/TAMRA oligo cleavage fluorescence; DNA dC->dU-editing enzyme APOBEC-3A (Homo sapiens), P31941; recombinant A3A, FAM/TAMRA ssDNA deamination fluorescence; inhibition, % at 20 µM; hit rate 0.41% among 330,000; AID 493011, 2011;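 active = at least 40% inhibition at 20 µM here, with at most 30% in a related deaminase screen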
Target sequence (P31941 whole entry, looked up): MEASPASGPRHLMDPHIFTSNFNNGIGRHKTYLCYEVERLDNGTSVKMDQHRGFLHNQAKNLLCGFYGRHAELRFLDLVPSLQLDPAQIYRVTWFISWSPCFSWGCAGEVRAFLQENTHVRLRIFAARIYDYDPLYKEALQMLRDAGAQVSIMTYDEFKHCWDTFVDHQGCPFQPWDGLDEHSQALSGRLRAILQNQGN
Each line names hits and unclear results; the compound was inactive in the other large screens. Most compounds without a hit are left out; they make up all but 3.2% or so of the library.

O=C(Nc1nnc(-c2cccs2)s1)c1cccc(F)c1	AHR act 56
Cc1nc(NCCc2ccc(O)cc2)c2nnn(Cc3ccccc3)c2n1	none
c1ccc2c(c1)[nH]c1c(N3CCC4(CC3)OCCO4)ncnc12	AHR act 66
O=[N+]([O-])c1cccc(/C(=N/N=C/c2ccccc2Br)C23CN4CN(CN(C4)C2)C3)c1	AHR act 67
CCCCOC(=O)c1cccnc1	none
Cc1cccc(Nc2nc(N)nc(CSc3nccn3C)n2)c1	AHR act 75
OC(CNc1ccccc1)Cn1ccc2ccccc21 (stereo not drawn)	none
Oc1ccccc1-c1cc(-c2ccccc2)no1	none
O=C(CSc1nccn1-c1ccc(Cl)cc1)Nc1ccc2c(c1)OCO2	AHR act 53
O=C(O)CNC(=O)c1ccccc1NC(=O)c1ccco1	none
O=C(/C=C/c1ccccc1)NCCc1ccccc1	none
COc1ccc(-c2nc(-c3ccccc3)c(-c3cccs3)[nH]2)cc1OC	AHR act 81
Cc1ccc(/C=N/Nc2ccccn2)s1	AHR act 49
Cn1c(NC(=O)/C=C/c2ccccc2)cc(=O)n(C)c1=O	AHR act 78
Brc1ccc2nc(-c3c[nH]c4ccccc34)cn2c1	none
CC1=[N+](CC(=O)c2ccccc2)CCn2cccc21	AHR act 47
C=CCOc1nc(-c2ccncc2)nc2ccccc12	AHR act 52
O=C(Cc1ccc(Cl)cc1)Nc1ccccc1C(=O)N1CCCCC1	none
CCCCC(C(=O)OCC)C(N)Cc1ccc(F)cc1 (stereo not drawn)	none
CCn1c(-c2ccc(N(C)C)cc2)nc2ccccc21	AHR act 54
COc1ccc(-c2cn3cccnc3n2)cc1NC(=O)C(C)C	AHR act 49
COc1ccccc1-c1nnc(NC(=O)C(C)Sc2nncn2C)s1 (stereo not drawn)	none
Nc1ccccc1-c1nnc(-c2ccc(-c3ccccc3)cc2)o1	AHR act 76
Cc1ccc(NC(=O)c2nnn(CC(=O)Nc3ccccc3)c2N)cc1C	AHR act 48.0
COc1ccc(Nc2cccc3ccccc23)cc1	AHR act 77
COc1cccc(CC(=O)OCC(=O)Nc2c(C)nn(-c3ccccc3)c2C)c1	none (no result: AHR act)
COC(=O)c1[nH]c2ccc(C)cc2c1NC(=O)CN1CCCc2ccccc21	AHR act 57
Cc1csc(NC(=O)c2cnc3ccccc3n2)n1	AHR act 57
COc1ccc(-c2n[nH]c(=S)n2-c2cc(OC)ccc2OC)cc1	none
CCN(C(=O)Cn1nc(C)c([N+](=O)[O-])c1C)C1CCS(=O)(=O)C1 (stereo not drawn)	none
CSc1ccccc1C(=O)NC(C)c1ccc(-n2ccnc2)cc1 (stereo not drawn)	AHR act 67
CC(NC(=O)c1ccccc1Cl)c1ccc(-n2ccnc2)cc1 (stereo not drawn)	AHR act 54
COc1ccccc1N1CCN(CCN2C(=O)C3CCCCN3C2=O)CC1 (stereo not drawn)	none
Cc1ccc(Cl)cc1N1CCN(C(=O)Cn2ncn3cccc3c2=O)CC1	none
Cc1cccc(/N=C/c2c(O)[nH]c3ccccc23)n1	AHR act 64
COC(=O)C1=C2c3[nH]c4ccccc4c3CCN2C(=O)CC1	AHR act 54
O=C(c1cc2cc(F)ccc2[nH]1)N1CCN(C(=O)c2ccco2)CC1	AHR act 54
COc1ccc2[nH]cc(C(=O)NCCc3ccccc3)c(=O)c2c1	AHR act 74
CN1c2ccccc2C(O)=C(C(=S)Nc2ccccc2)S1(=O)=O	none
O=C(/C=C/c1cccc(F)c1)Nc1nccs1	none
COc1cc(C#Cc2c(-c3cncn3C)n(C)c3ccc(-c4ccc(OC)nc4)cc23)cc(OC)c1	AHR act 60
O=C(CCC(=O)OCC(=O)c1ccc(-c2ccccc2)cc1)Nc1cccc2cccnc12	none
COc1ccc(NC(=O)N2CCC(c3nc(-c4cccs4)no3)CC2)cc1	AHR act 60
O=C1CCCC/C1=C\Nc1ccc(C(=O)O)c(O)c1	none
CCCNc1nc(Nc2ccc(C)cc2)nc(N2CCCC2)n1	AHR act 50
CCC(Sc1nc2cc(OC)c(OC)cc2c(=O)n1CCc1ccc(OC)c(OC)c1)C(=O)NCCOC (stereo not drawn)	none
O=C(O)c1ccccc1N/N=C/c1cc(Br)cc(Br)c1O	AHR act 48.9
CC(C(=O)Nc1cc([N+](=O)[O-])ccc1Cl)N1CCN(c2ccc(O)cc2)CC1 (stereo not drawn)	none (no result: NTR1 ag, A3G deaminase, A3A deaminase)
Cc1ccc(S(=O)(=O)N(C)C)cc1NC(=O)c1c(-c2c(F)cccc2Cl)noc1C	none
Cc1c(N2CCCC2)cc2c(c1NC(=O)c1ccccc1Cl)C(C)(C)CC2(C)C	none
CC1(C)C(C=C(Cl)Cl)C1C(=O)Nc1ccc([N+](=O)[O-])cc1 (stereo not drawn)	none (no result: NTR1 ag, A3G deaminase, A3A deaminase)
O=C(Nc1cccc(C(F)(F)F)c1)c1cccnc1	AHR act 56
COc1cc(/C=N\NC(=O)c2cccc(Cl)c2)ccc1Oc1ccc([N+](=O)[O-])cn1	none
CCCNC(=O)NC(=O)CSc1nc2ccccc2c(=O)n1Cc1ccncc1	none
Cc1occc1C(=O)Nc1nnc(-c2cccs2)s1	AHR act 76
Cc1ccc(N=C2NC(=O)S/C2=C\c2ccco2)cc1	none
COc1cc([N+](=O)[O-])ccc1NC(=O)C1C2C=CC(C2)C1C(=O)O (stereo not drawn)	none
COc1ccc(-c2cn3cc(C)ccc3n2)cc1F	none
COC(=O)c1cc2c([nH]c3ccccc32)c(C)n1	none (no result: AHR act)
O=C(NCCN1CCCCC1)Nc1ccc(Br)cc1	none
Cc1ccc(NC(=O)Cn2cnc(C(=O)Nc3ccc(C)c(C)c3)n2)cc1C	none (no result: AHR act)
CC(Oc1ccccc1)C(=O)Nc1nc(-c2ccccn2)cs1 (stereo not drawn)	none (no result: AHR act)
Cc1ccc(NC(=O)C(C)N2CCCC2)cc1Cl (stereo not drawn)	none
Cc1cc(Br)ccc1NC(=O)CN(C)C(=O)c1ccc(-n2cncn2)c([N+](=O)[O-])c1	none
NC(=O)c1oc2ccccc2c1NC(=O)c1ccco1	AHR act 47
COc1ccc(C(=O)N/N=C/c2cc3ccccc3[nH]c2=S)cc1	AHR act 57
CC(=O)C1=NN(c2ccc(Cl)cc2)C(c2ccc3c(c2)OCO3)N(C(C)=O)N1C (stereo not drawn)	none
COc1ccc(S(=O)(=O)N2CCCCC2)cc1NC(=O)c1ccc(Cl)nc1	none
CNc1cc([N+](=O)[O-])ccc1N/C=C/C(=O)c1cccs1	AHR act 74
Cc1ccc(Nc2nc(Cl)nc(N(C)C#N)n2)cc1	AHR act 55
COc1ccccc1NC(=O)c1sc2nc(C)cc(C)c2c1N	AHR act 50
